In general, residual activity refers to the signal under treatment as a percentage of the control signal.

Results on 3 compounds are retold here after ChEMBL document CHEMBL2218924, “A broad activity screen in support of a chemogenomic map for kinase signalling research and drug discovery” (Biochem J, 2013).

The target of experiment [1] is T1, Muscle, skeletal receptor tyrosine-protein kinase (Homo sapiens) (UniProt O15146).
T1 sequence (whole entry): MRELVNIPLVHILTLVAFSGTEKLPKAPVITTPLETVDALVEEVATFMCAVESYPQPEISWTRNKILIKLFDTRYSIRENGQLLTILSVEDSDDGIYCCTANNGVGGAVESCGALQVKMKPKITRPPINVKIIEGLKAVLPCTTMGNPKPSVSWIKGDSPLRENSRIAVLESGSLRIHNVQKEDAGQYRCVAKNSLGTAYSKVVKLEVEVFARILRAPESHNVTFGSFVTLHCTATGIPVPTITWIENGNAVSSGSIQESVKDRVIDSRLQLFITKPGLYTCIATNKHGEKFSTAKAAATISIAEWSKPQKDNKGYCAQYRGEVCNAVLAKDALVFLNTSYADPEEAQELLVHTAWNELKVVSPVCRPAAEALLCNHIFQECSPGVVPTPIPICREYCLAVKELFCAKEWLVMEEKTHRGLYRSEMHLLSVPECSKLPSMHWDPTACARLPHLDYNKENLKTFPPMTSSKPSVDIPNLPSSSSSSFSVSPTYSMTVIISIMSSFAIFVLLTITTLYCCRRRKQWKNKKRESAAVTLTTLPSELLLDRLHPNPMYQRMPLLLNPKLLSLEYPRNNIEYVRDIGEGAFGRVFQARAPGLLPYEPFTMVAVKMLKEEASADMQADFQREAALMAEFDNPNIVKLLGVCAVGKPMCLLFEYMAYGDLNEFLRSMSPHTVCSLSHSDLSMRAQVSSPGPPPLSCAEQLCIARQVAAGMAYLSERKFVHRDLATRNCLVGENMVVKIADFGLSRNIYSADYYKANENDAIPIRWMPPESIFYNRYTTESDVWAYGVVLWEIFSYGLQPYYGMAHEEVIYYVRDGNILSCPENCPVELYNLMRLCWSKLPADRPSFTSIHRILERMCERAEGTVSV
The note with it: at 1 µM.

Experiment [2] addresses T1, Muscle, skeletal receptor tyrosine-protein kinase (Homo sapiens). The conditions noted are these: at 10 µM.
Experiment [3] has as its target T2, Serine/threonine-protein kinase Nek11 (Homo sapiens) (UniProt Q8NG66).
T2 sequence (whole entry): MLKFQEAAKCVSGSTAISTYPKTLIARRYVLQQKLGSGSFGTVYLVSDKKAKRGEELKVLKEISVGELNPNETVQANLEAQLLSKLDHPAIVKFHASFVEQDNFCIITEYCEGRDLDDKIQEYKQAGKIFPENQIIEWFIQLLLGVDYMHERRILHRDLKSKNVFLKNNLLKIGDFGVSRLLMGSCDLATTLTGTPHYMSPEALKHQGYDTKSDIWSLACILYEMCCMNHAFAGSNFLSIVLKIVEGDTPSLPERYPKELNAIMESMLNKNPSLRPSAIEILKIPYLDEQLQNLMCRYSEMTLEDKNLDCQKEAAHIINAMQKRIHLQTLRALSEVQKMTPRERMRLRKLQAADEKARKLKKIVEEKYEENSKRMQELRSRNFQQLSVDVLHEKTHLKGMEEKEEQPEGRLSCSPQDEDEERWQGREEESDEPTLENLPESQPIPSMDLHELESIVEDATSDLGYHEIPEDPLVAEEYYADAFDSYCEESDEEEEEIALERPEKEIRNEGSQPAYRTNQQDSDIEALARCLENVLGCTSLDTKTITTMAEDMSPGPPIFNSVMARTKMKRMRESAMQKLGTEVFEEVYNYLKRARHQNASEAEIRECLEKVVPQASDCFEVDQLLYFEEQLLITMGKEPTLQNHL
The conditions noted are these: at 1 µM.

Experiment [4] deals with T2, Serine/threonine-protein kinase Nek11 (Homo sapiens). The note with it: at 10 µM.
Experiment [5] addresses T3, Serine/threonine-protein kinase Nek2 (Homo sapiens) (UniProt P51955).
T3 sequence (whole entry): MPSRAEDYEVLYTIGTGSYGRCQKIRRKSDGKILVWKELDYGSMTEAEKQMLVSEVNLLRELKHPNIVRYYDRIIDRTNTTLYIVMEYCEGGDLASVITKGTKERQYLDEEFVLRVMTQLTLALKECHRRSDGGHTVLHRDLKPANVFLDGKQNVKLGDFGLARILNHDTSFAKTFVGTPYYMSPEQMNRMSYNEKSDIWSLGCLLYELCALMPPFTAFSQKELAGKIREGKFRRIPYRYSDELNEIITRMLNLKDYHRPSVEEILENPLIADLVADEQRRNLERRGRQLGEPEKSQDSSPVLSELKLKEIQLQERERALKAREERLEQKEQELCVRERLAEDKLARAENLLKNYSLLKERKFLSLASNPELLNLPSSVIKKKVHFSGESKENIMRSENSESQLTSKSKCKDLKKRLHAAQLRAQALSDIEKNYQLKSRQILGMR
The conditions noted are these: at 1 µM.

The target in experiment [6] is T3, Serine/threonine-protein kinase Nek2 (Homo sapiens). The conditions noted are these: at 10 µM.
The target in experiment [7] is T4, Serine/threonine-protein kinase Nek3 (Homo sapiens) (UniProt P51956).
T4 sequence (whole entry): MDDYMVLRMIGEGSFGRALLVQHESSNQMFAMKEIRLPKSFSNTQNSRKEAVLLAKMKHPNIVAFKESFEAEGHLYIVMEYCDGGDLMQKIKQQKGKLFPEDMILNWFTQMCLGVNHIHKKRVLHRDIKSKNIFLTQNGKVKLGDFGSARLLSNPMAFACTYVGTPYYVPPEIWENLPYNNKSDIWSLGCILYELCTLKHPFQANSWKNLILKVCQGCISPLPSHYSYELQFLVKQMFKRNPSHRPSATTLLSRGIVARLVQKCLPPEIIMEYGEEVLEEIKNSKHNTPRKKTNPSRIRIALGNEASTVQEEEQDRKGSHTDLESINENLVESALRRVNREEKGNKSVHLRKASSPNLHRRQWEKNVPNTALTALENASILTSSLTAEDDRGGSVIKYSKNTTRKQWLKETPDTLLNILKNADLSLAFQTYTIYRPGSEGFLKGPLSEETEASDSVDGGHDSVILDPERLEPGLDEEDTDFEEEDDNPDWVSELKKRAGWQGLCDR
The note with it: at 1 µM.

For experiment [8], the target named is T4, Serine/threonine-protein kinase Nek3 (Homo sapiens). The note with it: at 10 µM.
Experiment [9] concerns the target Serine/threonine-protein kinase tousled-like 2 (Homo sapiens) (UniProt Q86UE8). The conditions noted are these: at 1 µM.
The target is the same in experiment [10]. The conditions noted are these: at 10 µM.
The target in experiment [11] is T5, Testis-specific serine/threonine-protein kinase 1 (Homo sapiens) (UniProt Q9BXA7).
T5 sequence (whole entry): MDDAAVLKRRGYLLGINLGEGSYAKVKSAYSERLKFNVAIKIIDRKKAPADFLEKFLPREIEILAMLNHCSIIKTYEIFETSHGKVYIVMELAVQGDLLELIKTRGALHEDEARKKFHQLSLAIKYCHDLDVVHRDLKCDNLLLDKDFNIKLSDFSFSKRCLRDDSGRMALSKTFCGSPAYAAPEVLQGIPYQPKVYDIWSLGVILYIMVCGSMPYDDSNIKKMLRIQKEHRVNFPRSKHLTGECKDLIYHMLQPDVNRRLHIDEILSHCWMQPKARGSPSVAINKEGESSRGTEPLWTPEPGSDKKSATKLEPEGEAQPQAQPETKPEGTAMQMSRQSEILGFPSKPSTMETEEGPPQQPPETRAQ
The conditions noted are these: at 1 µM.

Experiment [12] concerns the target T5, Testis-specific serine/threonine-protein kinase 1 (Homo sapiens). The conditions noted are these: at 10 µM.
For experiment [13], the target named is T6, Testis-specific serine/threonine-protein kinase 2 (Homo sapiens) (UniProt Q96PF2).
T6 sequence (whole entry): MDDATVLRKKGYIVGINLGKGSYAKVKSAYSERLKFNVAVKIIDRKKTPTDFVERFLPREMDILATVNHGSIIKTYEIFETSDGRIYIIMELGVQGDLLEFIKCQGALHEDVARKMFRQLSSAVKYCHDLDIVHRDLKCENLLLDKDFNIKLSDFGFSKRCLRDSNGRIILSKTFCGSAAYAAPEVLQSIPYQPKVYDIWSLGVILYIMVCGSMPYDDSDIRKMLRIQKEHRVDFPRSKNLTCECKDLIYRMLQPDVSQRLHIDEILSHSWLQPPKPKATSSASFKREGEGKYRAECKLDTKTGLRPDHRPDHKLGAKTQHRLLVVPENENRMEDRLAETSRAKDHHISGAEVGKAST
The note with it: at 10 µM.

Experiment [14] has as its target T7, Tyrosine-protein kinase Tec (Homo sapiens) (UniProt P42680).
T7 sequence (whole entry): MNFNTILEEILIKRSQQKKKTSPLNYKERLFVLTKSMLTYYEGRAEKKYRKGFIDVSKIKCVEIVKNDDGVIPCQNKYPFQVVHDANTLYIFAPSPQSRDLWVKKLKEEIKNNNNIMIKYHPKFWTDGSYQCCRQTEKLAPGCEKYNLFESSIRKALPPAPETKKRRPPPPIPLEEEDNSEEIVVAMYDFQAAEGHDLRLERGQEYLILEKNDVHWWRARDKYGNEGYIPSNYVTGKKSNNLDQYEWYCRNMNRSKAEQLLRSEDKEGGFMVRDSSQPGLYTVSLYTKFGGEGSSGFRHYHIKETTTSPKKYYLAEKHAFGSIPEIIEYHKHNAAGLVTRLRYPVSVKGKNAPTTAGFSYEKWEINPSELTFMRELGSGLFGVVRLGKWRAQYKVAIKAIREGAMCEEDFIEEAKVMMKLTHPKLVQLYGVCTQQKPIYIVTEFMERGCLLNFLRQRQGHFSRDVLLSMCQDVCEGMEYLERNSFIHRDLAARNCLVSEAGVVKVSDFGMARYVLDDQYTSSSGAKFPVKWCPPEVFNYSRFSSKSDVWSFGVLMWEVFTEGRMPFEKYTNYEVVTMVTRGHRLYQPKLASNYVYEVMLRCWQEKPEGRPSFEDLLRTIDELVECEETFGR
The note with it: at 1 µM.

The target in experiment [15] is T7, Tyrosine-protein kinase Tec (Homo sapiens). The note with it: at 10 µM.
Experiment [16] addresses Angiopoietin-1 receptor (Homo sapiens) (UniProt Q02763). The note with it: at 1 µM.
Experiment [17] shares this target. The note with it: at 10 µM.
Experiment [18] deals with High affinity nerve growth factor receptor (Homo sapiens) (UniProt P04629). The note with it: at 1 µM.
Experiment [19] shares this target. The conditions noted are these: at 10 µM.
Experiment [20] concerns the target BDNF/NT-3 growth factors receptor (Homo sapiens) (UniProt Q16620). The note with it: at 1 µM.

Sequence of Angiopoietin-1 receptor (Homo sapiens) (Q02763 whole entry): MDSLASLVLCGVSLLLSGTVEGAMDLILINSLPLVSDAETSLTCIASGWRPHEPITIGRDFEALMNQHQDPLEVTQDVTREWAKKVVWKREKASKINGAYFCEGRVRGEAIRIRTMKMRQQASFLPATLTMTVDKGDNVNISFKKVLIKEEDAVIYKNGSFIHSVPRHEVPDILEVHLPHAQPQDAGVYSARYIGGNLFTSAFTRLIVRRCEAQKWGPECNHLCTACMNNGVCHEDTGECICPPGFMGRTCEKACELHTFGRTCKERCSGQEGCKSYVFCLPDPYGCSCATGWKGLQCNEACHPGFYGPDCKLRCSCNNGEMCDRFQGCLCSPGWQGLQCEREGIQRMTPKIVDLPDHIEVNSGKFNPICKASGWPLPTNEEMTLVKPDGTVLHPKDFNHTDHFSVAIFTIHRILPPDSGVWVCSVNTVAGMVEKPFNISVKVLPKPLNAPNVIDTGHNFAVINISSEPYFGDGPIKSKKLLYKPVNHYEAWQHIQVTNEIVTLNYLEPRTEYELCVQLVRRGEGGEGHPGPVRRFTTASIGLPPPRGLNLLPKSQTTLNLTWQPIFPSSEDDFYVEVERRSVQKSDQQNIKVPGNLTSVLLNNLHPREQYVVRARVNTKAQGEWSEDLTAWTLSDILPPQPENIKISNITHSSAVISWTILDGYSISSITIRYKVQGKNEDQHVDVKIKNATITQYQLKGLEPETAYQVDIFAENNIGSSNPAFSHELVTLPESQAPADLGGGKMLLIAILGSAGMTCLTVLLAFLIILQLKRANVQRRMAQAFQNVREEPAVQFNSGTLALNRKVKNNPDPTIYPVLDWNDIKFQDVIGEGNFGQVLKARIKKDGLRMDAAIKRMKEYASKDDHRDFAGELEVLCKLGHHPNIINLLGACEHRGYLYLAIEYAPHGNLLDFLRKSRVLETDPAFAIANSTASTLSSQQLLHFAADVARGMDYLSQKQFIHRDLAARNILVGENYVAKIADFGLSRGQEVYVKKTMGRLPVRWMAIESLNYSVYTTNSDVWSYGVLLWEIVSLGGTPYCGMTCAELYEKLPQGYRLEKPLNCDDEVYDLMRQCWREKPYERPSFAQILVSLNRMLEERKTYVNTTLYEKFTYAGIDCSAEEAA
Sequence of BDNF/NT-3 growth factors receptor (Homo sapiens) (Q16620 32-822 limits assumed): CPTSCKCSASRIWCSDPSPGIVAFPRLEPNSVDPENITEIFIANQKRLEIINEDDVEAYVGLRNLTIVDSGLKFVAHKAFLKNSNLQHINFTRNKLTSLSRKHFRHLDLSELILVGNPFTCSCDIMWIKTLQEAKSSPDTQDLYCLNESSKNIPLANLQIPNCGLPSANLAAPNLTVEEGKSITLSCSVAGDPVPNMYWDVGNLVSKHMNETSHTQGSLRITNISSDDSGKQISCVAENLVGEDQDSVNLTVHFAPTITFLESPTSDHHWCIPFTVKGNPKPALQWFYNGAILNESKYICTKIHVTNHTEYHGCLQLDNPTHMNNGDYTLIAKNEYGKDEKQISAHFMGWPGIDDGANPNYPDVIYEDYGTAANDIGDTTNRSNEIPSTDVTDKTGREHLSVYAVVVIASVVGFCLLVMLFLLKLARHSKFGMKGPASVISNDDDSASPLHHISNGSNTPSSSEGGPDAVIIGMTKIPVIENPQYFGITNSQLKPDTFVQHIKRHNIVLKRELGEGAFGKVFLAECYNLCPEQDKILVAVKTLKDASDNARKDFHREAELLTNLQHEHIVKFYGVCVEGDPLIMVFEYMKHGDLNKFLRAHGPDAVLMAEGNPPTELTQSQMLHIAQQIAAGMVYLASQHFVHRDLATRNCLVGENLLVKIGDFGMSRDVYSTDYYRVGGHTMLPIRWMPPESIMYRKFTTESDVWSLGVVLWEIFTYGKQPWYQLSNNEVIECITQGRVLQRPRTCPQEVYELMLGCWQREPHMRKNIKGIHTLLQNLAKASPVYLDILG
Sequence of High affinity nerve growth factor receptor (Homo sapiens) (P04629 33-796 limits assumed): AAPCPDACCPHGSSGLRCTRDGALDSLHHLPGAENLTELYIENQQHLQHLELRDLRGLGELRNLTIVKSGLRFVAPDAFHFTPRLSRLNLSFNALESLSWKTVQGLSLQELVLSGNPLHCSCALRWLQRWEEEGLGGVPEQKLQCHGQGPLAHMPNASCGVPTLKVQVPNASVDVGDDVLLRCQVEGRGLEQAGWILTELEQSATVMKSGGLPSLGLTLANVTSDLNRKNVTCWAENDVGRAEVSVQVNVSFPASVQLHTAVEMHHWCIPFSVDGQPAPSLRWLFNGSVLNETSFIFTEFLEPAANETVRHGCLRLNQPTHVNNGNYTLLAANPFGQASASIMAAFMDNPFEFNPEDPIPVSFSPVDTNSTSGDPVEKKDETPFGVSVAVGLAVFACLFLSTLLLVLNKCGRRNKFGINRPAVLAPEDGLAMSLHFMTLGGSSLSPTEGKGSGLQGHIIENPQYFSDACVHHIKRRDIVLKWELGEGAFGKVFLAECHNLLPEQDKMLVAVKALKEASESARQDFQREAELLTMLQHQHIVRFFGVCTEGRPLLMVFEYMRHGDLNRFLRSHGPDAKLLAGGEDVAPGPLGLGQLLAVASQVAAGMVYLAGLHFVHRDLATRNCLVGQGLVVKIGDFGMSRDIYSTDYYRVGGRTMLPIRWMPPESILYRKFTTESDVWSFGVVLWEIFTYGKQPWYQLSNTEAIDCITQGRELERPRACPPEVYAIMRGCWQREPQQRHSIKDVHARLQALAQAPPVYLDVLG
Sequence of Serine/threonine-protein kinase tousled-like 2 (Homo sapiens) (Q86UE8 whole entry, looked up): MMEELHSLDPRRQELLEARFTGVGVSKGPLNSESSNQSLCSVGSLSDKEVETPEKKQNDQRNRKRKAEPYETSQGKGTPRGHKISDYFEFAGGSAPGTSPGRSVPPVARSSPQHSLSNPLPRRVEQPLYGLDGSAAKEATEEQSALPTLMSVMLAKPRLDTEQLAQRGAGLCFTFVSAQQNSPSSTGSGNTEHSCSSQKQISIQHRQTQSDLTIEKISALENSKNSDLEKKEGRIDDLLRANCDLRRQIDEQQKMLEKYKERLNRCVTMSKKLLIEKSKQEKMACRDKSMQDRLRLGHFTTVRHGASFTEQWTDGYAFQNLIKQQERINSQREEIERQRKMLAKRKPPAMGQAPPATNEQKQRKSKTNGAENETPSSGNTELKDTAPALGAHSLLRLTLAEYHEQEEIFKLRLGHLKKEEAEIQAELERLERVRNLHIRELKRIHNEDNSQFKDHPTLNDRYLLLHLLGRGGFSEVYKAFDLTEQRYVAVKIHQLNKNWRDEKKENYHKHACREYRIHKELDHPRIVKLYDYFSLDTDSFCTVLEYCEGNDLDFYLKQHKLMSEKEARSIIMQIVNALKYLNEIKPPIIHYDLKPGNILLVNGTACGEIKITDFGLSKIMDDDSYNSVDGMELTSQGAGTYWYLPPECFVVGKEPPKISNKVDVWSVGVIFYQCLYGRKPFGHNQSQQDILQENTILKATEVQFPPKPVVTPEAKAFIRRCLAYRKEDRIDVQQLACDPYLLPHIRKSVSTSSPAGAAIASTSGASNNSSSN

Turning to `O=C1Nc2cc(Br)ccc2/C1=C1/Nc2ccccc2/C1=N\O`, the residual activity in [1] is 80%; in experiment [2], 84%; in experiment [3], 69%; in experiment [4] it was 45%; in [5] it was 89%; in experiment [6], 86%. The residual activity came out at 65% in [7]; 70% in [8]; 81% in experiment [9]; 48% in [10]; 86% in experiment [11]; 90% in [12]. The residual activity in experiment [13] was 62%; in [14], 15%; in experiment [15], 13%; in experiment [16], 67%; in experiment [17], 79%; in [18] it was 0%. For the same compound, the residual activity is 0% in experiment [19] and -1% in [20].
Turning to `COc1ccc(OC)c2c(=S)c3ccccc3[nH]c12`, the residual activity amounted to 89% in experiment [1]; 85% in [2]; 70% in experiment [3]; 54% in experiment [4]; 98% in experiment [5]; 95% in experiment [6]. The residual activity in experiment [7] was found to be 74%; in experiment [8], 91%; in [9], 84%; in experiment [10], 87%; in experiment [11], 90%; in experiment [12] it was 94%. Moreover, the residual activity was determined as 90% in experiment [13]; 92% in experiment [14]; 84% in experiment [15]; 94% in experiment [16]; 94% in experiment [17]; 78% in experiment [18]. For the same compound, the residual activity in [19] amounted to 57%; in experiment [20], 88%.
As to `CN(C)CCCn1cc(C2=C(c3c[nH]c4ccccc34)C(=O)NC2=O)c2ccccc21`, the residual activity was found to be 134% in [1]; 74% in experiment [2]; 72% in experiment [3]; 59% in experiment [4]; 105% in experiment [6]; 90% in [8]. The residual activity in experiment [9] was 21%; in experiment [10], 2%; in experiment [11], 86%; in experiment [12], 37%; in [14], 113%; in experiment [15], 65%. Further, the residual activity was found to be 120% in experiment [16]; 60% in experiment [17]; 48% in [18]; 13% in experiment [19]; 36% in experiment [20].
